Results filed as inconclusive are left out. Active and inactive are the calls of the source. How the source made its calls, unless noted: active means hit-call score of the fitted dose curve at least 0.9, where 1 is the maximum; inactive means score below 0.9.

Read-out in experiment [1]: Tissue Factor, F3 (gene 2152)
Description: BSK_LPS_TissueFactor: BioMAP Diversity Plus: LPS Assay for Tissue Factor Biomarker Activity (AID 2283084). The conditions noted are these: primary human HUVEC with PBMC; actives raise or lower the signal. The method in brief: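 Read-out: CD142 ELISA, 24 h. System: LPS-driven human endothelial/PBMC co-culture. Analysis: up- or down-signal fitted against DMSO.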

Read-out in experiment [2]: Tumor necrosis factor (Homo sapiens) (UniProt P01375)
Description: BSK_LPS_TNFa: BioMAP Diversity Plus: LPS Assay for Tumour Necrosis Factor alpha (TNFa) Biomarker Activity (AID 2283085).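 On AC50: TNFa protein level quantified by ELISA in the co-culture.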 To be noted: primary human HUVEC with PBMC; actives raise or lower the signal. In short, it runs like this:
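Cells (umbilical vein endothelium plus peripheral blood mononuclear cells) were dosed with chemical, incubated 24 h, then TNFa was quantified by ELISA; values derive from bidirectional fitting with DMSO as baseline.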

Read-out in experiment [3]: Vascular cell adhesion molecule 1 (VCAM1), VCAM1 (gene 7412)
Description: BSK_LPS_VCAM1: BioMAP Diversity Plus: LPS Assay for Vascular cell adhesion molecule 1 (VCAM1) Biomarker Activity (AID 2283086). The conditions noted are these: primary human HUVEC with PBMC; actives raise or lower the signal. In short, it runs like this: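 Cells are dosed in an LPS-stimulated endothelial/mononuclear co-culture and, after 24 h, VCAM-1 is quantified by ELISA. Activity in either direction is fitted relative to the DMSO negative control.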

Read-out in a further experiment: CD38, CD38 (gene 952)
Briefly: BSK_SAg_CD38: BioMAP Diversity Plus: SAg Assay for CD38 Biomarker Activity (AID 2283087). The conditions noted are these: primary human HUVEC with PBMC; actives raise or lower the signal. The method in brief: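 CD38 quantified by ELISA (fluorescence) in a superantigen-activated endothelial cell–PBMC co-culture at 24 h post-dose. Activity fitted in both directions relative to DMSO; parallel SRB and Alamar Blue cytotoxicity read-outs.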

Read-out in the next experiment: CD40, CD40 (gene 958)
Description: BSK_SAg_CD40: BioMAP Diversity Plus: SAg Assay for CD40 Biomarker Activity (AID 2283088). To be noted: primary human HUVEC with PBMC; actives raise or lower the signal. In short, it runs like this: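 Endpoint derived by fitting increases or decreases versus DMSO controls. CD40 is detected by fluorescence ELISA in a human vascular co-culture of endothelium and PBMC at 24 h.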

Read-out in a further experiment: CD69, CD69 (gene 969)
Briefly: BSK_SAg_CD69: BioMAP Diversity Plus: SAg Assay for CD69 Biomarker Activity (AID 2283089).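 On AC50: cell surface CD69 protein quantified by ELISA with fluorescence detection.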 To be noted: primary human HUVEC with PBMC; actives raise or lower the signal. The method in brief:
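Endothelial/PBMC co-culture; chemical added; 24 h incubation; CD69 ELISA with fluorescence detection; bidirectional fit vs DMSO.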

Read-out in experiment [4]: Monocyte Chemoattractant Protein-1 (MCP1), CCL2 (gene 6347)
Briefly: BSK_SAg_MCP1: BioMAP Diversity Plus: SAg Assay for Monocyte Chemoattractant Protein-1 (MCP1) Biomarker Activity (AID 2283090). To be noted: primary human HUVEC with PBMC; actives raise or lower the signal. The method in brief: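 Values derive from bidirectional fitting of ELISA-measured MCP1 against DMSO controls. Readings were taken 24 h after dosing human vascular endothelial cells co-cultured with peripheral blood mononuclear cells under superantigen stimulation.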

Read-out in experiment [5]: E-selectin (Homo sapiens) (UniProt P16581)
Description: BSK_SAg_Eselectin: BioMAP Diversity Plus: SAg Assay for Eselectin Biomarker Activity (AID 2283091). To be noted: primary human HUVEC with PBMC; actives raise or lower the signal. In short, it runs like this: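 Endpoint values derive from bidirectional fitting relative to DMSO, using ELISA-measured E-selectin in a human vascular co-culture (umbilical vein endothelium plus PBMC) sampled 24 h after dosing.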

Read-out in experiment [6]: Monokine induced gamma interferon (MIG), CXCL9 (gene 4283)
Briefly: BSK_SAg_MIG: BioMAP Diversity Plus: SAg Assay for Monokine induced gamma interferon (MIG) Biomarker Activity (AID 2283092). The conditions noted are these: primary human HUVEC with PBMC; actives raise or lower the signal. The method in brief:
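Measures CXCL9 protein by ELISA in a human vascular primary-cell co-culture (umbilical vein endothelium with PBMC) 24 h after chemical addition. Activity is scored up or down from the DMSO control.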

Experiment [7] can be described thus: BSK_SAg_PBMCCytotoxicity: PBMC Cytotoxicity Assessment in the BioMAP Diversity Plus: SAg Assay (AID 2283093).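 Further: PBMC viability measured as Alamar Blue reduction fluorescence at 546/580 nm; fitted both ways against DMSO so a hit may be loss or gain of signal.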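 On AC50: PBMC superantigen activated with SEB plus TSST-1 one hour after compound addition.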 To be noted: primary human HUVEC with PBMC. The method in brief: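 Alamar Blue reduction (6 h, 546/580 nm) reports PBMC cytotoxicity after 90 h superantigen activation (SEB, TSST-1; 20 ng/mL final each) with 1 h compound pre-treatment. Gain or loss of signal fitted versus DMSO.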

Read-out in experiment [8]: Interleukin-8 (IL8), CXCL8 (gene 3576)
Briefly: BSK_SAg_IL8: BioMAP Diversity Plus: SAg Assay for Interleukin-8 (IL8) Biomarker Activity (AID 2283094). To be noted: primary human HUVEC with PBMC; actives raise or lower the signal. The method in brief:
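Chemicals were dosed onto a human endothelial–PBMC co-culture, and IL-8 was quantified by ELISA after 24 h. Both increases and decreases were fitted relative to DMSO.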

The nature of experiment [9]: BSK_SAg_SRB: Viability Assessment in the BioMAP Diversity Plus: SAg Assay (AID 2283096).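 Further: cells read one day after compound addition; hits may be either gain or loss of signal compared with DMSO.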 To be noted: primary human HUVEC with PBMC. The method in brief: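 This overt-cytotoxicity endpoint quantifies protein in human endothelial/PBMC co-cultures at 24 h using SRB absorbance (560 nm) after trichloroacetic acid fixation. Values reflect signal change from the DMSO negative control, fitted bidirectionally.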

Read-out in experiment [10]: Macrophage colony-stimulating factor (MCSF), CSF1 (gene 1435)
Description: BSK_LPS_MCSF: BioMAP Diversity Plus: LPS Assay for Macrophage colony-stimulating factor (MCSF) Biomarker Activity (AID 2283083). The conditions noted are these: primary human HUVEC with PBMC; actives raise or lower the signal. The method in brief:
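Bidirectional fit versus DMSO of ELISA-measured M-CSF in co-cultured human umbilical vein endothelial cells and PBMC, sampled 24 h after dosing.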

The nature of experiment [11]: BSK_SAg_Proliferation: Cell Proliferation Assessment in the BioMAP Diversity Plus: SAg Assay (AID 2283095).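 Further: relative cell number as total protein by SRB absorbance in sub-confluent culture.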 The conditions noted are these: primary human HUVEC with PBMC. The method in brief:
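Absorbance of sulforhodamine B at 560 nm reports total protein in a human vascular endothelial/PBMC co-culture after 96 h chemical exposure. Gain or loss of signal is fitted in both directions against DMSO.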

The target in experiment [12] is human CYP2A6, CYP2A6 (gene 1548) (UniProt P11509). Description: NVS_ADME_hCYP2A6: NovaScreen (NVS) CYP450-related Enzyme Activity (ADME) Assay for human CYP2A6 (AID 2283099; active means hit-call score of the fitted dose curve at least 0.9, where 1 is the maximum). The method in brief: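 Loss of fluorescence signal relative to acetonitrile vehicle reported CYP2A6 inhibition in a cell-free system using insect-cell-derived enzyme. Readings were taken at 0.5 h; top concentration in follow-up dose series was 20 uM.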
Chain of human CYP2A6, CYP2A6 (gene 1548) (P11509 whole entry, looked up): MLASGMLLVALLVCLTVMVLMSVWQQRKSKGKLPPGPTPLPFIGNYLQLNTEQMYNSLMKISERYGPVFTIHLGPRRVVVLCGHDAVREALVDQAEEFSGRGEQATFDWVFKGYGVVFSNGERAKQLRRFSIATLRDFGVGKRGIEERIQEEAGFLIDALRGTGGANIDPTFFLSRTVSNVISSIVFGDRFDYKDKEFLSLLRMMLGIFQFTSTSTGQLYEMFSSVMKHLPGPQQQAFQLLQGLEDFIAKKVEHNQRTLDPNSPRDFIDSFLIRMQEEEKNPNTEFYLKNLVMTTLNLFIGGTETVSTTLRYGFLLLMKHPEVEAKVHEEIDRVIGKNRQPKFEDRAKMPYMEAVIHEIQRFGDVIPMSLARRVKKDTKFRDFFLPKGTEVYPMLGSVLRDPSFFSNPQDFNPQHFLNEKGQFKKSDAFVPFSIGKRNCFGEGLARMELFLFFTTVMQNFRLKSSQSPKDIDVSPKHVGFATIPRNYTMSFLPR

Experiment [13] has as its target human CYP1A1, CYP1A1 (gene 1543) (UniProt P04798). Briefly: NVS_ADME_hCYP1A1: NovaScreen (NVS) CYP450-related Enzyme Activity (ADME) Assay for human CYP1A1 (AID 2283100; active means hit-call score of the fitted dose curve at least 0.9, where 1 is the maximum). The method in brief: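 Inhibition of recombinant CYP1A1 turnover was assessed fluorometrically in a biochemical format 1 h after compound exposure. Testing began at 10 uM in duplicate and progressed to concentration series reaching 20 uM, with on-plate positive and negative controls.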

The target in experiment [14] is human CYP2B6, CYP2B6 (gene 1555) (UniProt P20813). Briefly: NVS_ADME_hCYP2B6: NovaScreen (NVS) CYP450-related Enzyme Activity (ADME) Assay for human CYP2B6 (AID 2283101; active means hit-call score of the fitted dose curve at least 0.9, where 1 is the maximum). In short, it runs like this: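 Recombinant protein, specific fluorescent substrate, read at 1 h post-dosing. Primary: single 10 uM, duplicate; follow-up: concentration series. Activity = signal loss vs acetonitrile baseline, with positive and negative controls on every plate.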
Chain of human CYP2B6, CYP2B6 (gene 1555) (P20813 whole entry, looked up): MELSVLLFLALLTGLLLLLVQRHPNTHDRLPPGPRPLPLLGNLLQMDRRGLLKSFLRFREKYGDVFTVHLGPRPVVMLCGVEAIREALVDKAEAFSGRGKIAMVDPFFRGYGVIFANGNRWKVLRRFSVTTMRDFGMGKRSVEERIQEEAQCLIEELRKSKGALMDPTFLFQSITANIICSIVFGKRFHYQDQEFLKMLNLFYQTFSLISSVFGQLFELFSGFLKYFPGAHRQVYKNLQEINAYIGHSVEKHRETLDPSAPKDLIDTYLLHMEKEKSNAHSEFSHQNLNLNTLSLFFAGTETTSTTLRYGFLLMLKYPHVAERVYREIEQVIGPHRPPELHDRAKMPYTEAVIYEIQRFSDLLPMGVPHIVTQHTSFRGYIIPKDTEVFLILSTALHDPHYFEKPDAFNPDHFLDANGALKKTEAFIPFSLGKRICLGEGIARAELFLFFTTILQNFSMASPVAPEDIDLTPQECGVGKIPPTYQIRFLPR

For experiment [15], the target named is human CYP1A2, CYP1A2 (gene 1544) (UniProt P05177). Briefly: NVS_ADME_hCYP1A2: NovaScreen (NVS) CYP450-related Enzyme Activity (ADME) Assay for human CYP1A2 (AID 2283102; active means hit-call score of the fitted dose curve at least 0.9, where 1 is the maximum;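 further: fluorescence from turnover of a fluorogenic substrate by recombinant insect-cell CYP1A2; potency for inhibition since loss of fluorescence marks reduced CYP1A2 activity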). In short, it runs like this: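 Inhibition scored as decrease in fluorescent product versus acetonitrile negative control. Enzyme: insect-cell recombinant human CYP1A2, substrate-specific, cell-free. Reading at 0.5 h; 10 uM duplicate initial screen with positive and negative controls on every plate.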
Chain of human CYP1A2, CYP1A2 (gene 1544) (P05177 whole entry, looked up): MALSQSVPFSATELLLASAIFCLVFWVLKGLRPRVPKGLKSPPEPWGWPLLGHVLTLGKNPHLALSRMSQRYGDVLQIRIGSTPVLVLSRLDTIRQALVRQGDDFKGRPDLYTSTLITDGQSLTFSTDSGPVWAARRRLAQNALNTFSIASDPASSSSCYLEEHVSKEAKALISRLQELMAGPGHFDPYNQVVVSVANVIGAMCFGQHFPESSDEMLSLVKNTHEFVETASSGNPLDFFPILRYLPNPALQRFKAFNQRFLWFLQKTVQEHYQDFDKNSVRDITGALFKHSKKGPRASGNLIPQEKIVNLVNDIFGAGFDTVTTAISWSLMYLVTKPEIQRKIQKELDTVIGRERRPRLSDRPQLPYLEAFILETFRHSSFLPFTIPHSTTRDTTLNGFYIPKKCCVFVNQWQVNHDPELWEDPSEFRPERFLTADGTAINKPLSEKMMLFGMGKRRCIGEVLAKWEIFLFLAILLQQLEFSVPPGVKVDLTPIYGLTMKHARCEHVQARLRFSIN

In experiment [16] the target is human CYP2D6, CYP2D6 (gene 1565) (UniProt P10635). Briefly: NVS_ADME_hCYP2D6: NovaScreen (NVS) CYP450-related Enzyme Activity (ADME) Assay for human CYP2D6 (AID 2283107; active means hit-call score of the fitted dose curve at least 0.9, where 1 is the maximum). The method in brief: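 Biochemical fluorescence assay, insect-cell-derived enzyme. Read at 1 h; inhibition taken from loss of signal against acetonitrile. Screened at 10 uM in duplicate, with concentration series for actives.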
Chain of human CYP2D6, CYP2D6 (gene 1565) (P10635 whole entry, looked up): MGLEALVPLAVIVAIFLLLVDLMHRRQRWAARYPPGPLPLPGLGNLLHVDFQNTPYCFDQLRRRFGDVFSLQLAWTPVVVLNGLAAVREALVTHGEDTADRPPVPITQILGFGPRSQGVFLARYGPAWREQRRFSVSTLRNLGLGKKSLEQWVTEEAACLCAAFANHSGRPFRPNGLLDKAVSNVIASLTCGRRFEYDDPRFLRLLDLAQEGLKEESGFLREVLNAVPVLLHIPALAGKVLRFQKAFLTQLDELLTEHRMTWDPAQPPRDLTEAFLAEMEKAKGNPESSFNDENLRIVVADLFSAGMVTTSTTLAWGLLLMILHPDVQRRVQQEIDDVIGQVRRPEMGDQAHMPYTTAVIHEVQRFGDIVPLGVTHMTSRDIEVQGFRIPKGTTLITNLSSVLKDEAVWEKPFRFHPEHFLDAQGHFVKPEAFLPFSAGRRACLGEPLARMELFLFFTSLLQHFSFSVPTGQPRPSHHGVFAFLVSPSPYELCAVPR

Chain of E-selectin (Homo sapiens) (P16581 whole entry, looked up): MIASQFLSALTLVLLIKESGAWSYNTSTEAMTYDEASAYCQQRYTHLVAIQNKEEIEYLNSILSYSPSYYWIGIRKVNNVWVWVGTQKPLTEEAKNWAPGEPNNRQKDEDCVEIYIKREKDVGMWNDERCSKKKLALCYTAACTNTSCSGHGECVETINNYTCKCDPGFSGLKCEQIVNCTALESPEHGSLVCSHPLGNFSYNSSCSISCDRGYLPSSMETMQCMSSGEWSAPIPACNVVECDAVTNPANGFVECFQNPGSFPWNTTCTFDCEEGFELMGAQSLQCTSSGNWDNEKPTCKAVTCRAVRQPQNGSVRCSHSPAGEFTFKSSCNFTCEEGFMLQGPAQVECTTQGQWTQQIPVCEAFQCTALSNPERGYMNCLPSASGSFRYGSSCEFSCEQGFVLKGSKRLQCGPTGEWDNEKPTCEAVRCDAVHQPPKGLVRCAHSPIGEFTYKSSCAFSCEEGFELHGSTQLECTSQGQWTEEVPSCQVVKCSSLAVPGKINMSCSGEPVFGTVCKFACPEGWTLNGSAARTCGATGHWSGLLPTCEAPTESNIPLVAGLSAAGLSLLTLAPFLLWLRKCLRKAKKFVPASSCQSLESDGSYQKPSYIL
Chain of Tumor necrosis factor (Homo sapiens) (P01375 whole entry, looked up): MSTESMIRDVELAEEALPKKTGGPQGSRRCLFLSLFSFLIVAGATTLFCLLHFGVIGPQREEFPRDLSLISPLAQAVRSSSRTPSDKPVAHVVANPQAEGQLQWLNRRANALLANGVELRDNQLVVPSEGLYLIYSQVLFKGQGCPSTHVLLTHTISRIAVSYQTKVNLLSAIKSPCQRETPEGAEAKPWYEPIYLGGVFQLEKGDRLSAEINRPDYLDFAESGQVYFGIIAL
Chain of human CYP1A1, CYP1A1 (gene 1543) (P04798 whole entry, looked up): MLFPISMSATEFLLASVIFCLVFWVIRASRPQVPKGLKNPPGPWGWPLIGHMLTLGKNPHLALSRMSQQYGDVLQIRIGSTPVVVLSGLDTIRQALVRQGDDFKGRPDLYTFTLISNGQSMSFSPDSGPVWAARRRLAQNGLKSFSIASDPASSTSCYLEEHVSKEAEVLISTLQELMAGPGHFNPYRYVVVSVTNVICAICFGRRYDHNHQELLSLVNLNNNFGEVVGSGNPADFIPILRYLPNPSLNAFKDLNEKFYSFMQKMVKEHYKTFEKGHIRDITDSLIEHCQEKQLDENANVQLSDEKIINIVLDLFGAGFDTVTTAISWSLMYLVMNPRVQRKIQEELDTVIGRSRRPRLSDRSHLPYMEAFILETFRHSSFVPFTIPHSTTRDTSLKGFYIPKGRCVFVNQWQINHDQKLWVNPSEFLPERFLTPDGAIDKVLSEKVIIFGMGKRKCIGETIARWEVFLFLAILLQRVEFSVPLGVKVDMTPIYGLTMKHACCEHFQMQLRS

Take `O=c1[nH]cnc2c1ncn2[C@H]1CC[C@@H](CO)O1`: the outcome in experiment [1] was “inactive”; in [2], “inactive”; in [3], “inactive”; in the experiment with CD38, CD38 (gene 952) it was “inactive”; with CD40, CD40 (gene 958), “inactive”; in the experiment with CD69, CD69 (gene 969) it was “inactive”. In addition, the result in [4], in experiment [5], in experiment [6], in experiment [7], in experiment [8] and in experiment [9] was inactive.
Turning to `Cc1ccc(S(=O)(=O)NC(=O)NN2CCCCCC2)cc1`, the outcome was “inactive” in experiment [10]; “inactive” in [1]; “inactive” in [2]; “inactive” in experiment [3]; “inactive” with CD38, CD38 (gene 952); “inactive” in the experiment with CD40, CD40 (gene 958). Further, the outcome with CD69, CD69 (gene 969) is “inactive”; in [4] it was “inactive”; in [5], “inactive”; in experiment [6] it was “inactive”; in experiment [7] it was “inactive”; in experiment [8] it was “inactive”. The result in experiment [9] was inactive.
Consider `COc1cc(C(C)C)c2c(c1)S(=O)(=O)N(COc1cc(=O)n3cccc(OCCN4CCCCC4)c3n1)C2=O`, for which the AC50 in experiment [10] is 5 µM (active); in experiment [3], 6.02 µM (active); in the experiment with CD40, CD40 (gene 958), 5 µM (active); in the experiment with CD69, CD69 (gene 969), 5 µM (active); in [4] it was 5 µM (active); in [5] it was 5 µM (active). Besides, in experiment [11], the concentration at half-maximal activity (AC50) is 7.69 µM (active). Moreover, the outcome was “inactive” in experiment [1]; “inactive” in [2]; “inactive” with CD38, CD38 (gene 952); “inactive” in experiment [6]; “inactive” in experiment [7]; “inactive” in experiment [9].
For `c1ccc(C(O[C@@H]2CCCN(CCc3ccc4c(c3)OCO4)C2)c2ccccc2)cc1`, the AC50 in [10] is 29.8 µM (active); with CD38, CD38 (gene 952), 30.6 µM (active); in the experiment with CD40, CD40 (gene 958), 30.4 µM (active); with CD69, CD69 (gene 969) it was 30.3 µM (active); in [4], 26.5 µM (active); in experiment [5] it was 27.6 µM (active). Besides, the AC50 in experiment [6] is 30.9 µM (active); in experiment [7] it was 28.4 µM (active); in experiment [8], 14.1 µM (active); in [9], 24.3 µM (active); in experiment [13], 4.89 µM (active); in experiment [14], 4.4 µM (active). For the same compound, the values for the AC50 in [15] and in [16] were 5.35 µM (active) and 1.59 µM (active), respectively. Besides, the result in [1], in experiment [2], in [3] and in experiment [12] was inactive.
Take `NNC(=O)c1ccncc1`: the outcome in experiment [10] was “inactive”; in experiment [1] it was “inactive”; in experiment [2], “inactive”; in experiment [3], “inactive”; with CD38, CD38 (gene 952), “inactive”; in the experiment with CD40, CD40 (gene 958) it was “inactive”. In addition, the outcome with CD69, CD69 (gene 969) is “inactive”; in [4] it was “inactive”; in experiment [5], “inactive”; in experiment [6], “inactive”; in experiment [8], “inactive”; in [9], “inactive”. In experiment [7], the AC50 was 5.14 µM (active).
With `CCCCCOC(C)=O`, the outcome in experiment [10] is “inactive”; in experiment [1], “inactive”; in experiment [3], “inactive”; with CD38, CD38 (gene 952), “inactive”; with CD40, CD40 (gene 958), “inactive”; with CD69, CD69 (gene 969) it was “inactive”. The outcome in experiment [4], in [5], in [6], in [8] and in [9] was inactive. For the same compound, the AC50 is 10.1 µM (active) in experiment [2] and 30.3 µM (active) in experiment [7].

Usually AC50 stands for the midpoint of the concentration-response curve, whichever way the signal moves.
